According to PubChem BioAssay (EPA / NIEHS):
Results filed as inconclusive are left out. Activity calls are given as the source filed them. How the source made its calls: active means hit-call score of the fitted dose curve at least 0.9, where 1 is the maximum; inconclusive means response in the unintended direction; inactive means score below 0.9.

Test: Tanguay_ZF_120hpf_TRUN_legacy: (Legacy) Oregon State University Tanguay Lab 120 Hour Post-fertilization zebrafish Assay for Truncated Body (AID 2283655)
Procedure: Tanguay_ZF_120hpf_legacy is a whole embryo, multiplexed endpoint assay using zebrafish larvae exposed for 120 hours post fertilization on a 96-well plate.Tanguay_ZF_120hpf_TRUN_legacy is one of one assay component(s) measured or calculated from the Tanguay_ZF_120hpf_legacy assay. It is designed to make measurements of zebrafish development as detected with brightfield microscopy of developing zebrafish embryos.Data from the assay component Tanguay_ZF_120hpf_TRUN_legacy was analyzed into 1 assay endpoints. This assay endpoint, Tanguay_ZF_120hpf_TRUN_legacy, was analyzed in the positive analysis fitting direction relative to DMSO as the negative control and baseline of activity. Using a type of morphology reporter, gain-of-signal activity can be used to understand changes in developmentals as they relate to the whole embryo. To generalize the intended target to other relatable targets, this assay endpoint is annotated to the zebrafish development intended target family, where the subfamily is embryonic morphogenesis.
Zebrafish husbandry: Tropical 5D wild-type adult zebrafish were housed in at an approximate density of 1000 per 100 gallon tank at the Sinnhuber Aquatic Research Laboratory, Oregon State University, Corvallis, OR. Each tank was kept at standard laboratory conditions of 28C on a 14-h light/10-h dark photoperiod in fish water consisting of reverse osmosis water supplemented with a commercially available salt (Instant Ocean). Spawning funnels were placed into the tanks the night prior, and embryos were collected and staged. To increase bioavailability, the chorion was enzymatically removed using pronase (63.6mg/ml, >/= 3.5U/mg, Sigma-Aldrich: P5147) at 4 hours post fertilization (hpf) using a custom automated dechorionator.Chemical exposures: Six hpf dechorionated embryos were placed 1 embryo per well in a 96-well plate prefilled with 90 ul of EM using automated embryo placement systems (AEPS). Ten microliters of each row of dilution plate 2 was added to 2 exposure plates. The final DMSO concentration used was 0.64% (vol/vol). Thirty-two embryos were also exposed to 5uM trimethyltin chloride (positive control). Plates were sealed to prevent evaporation and foil covered to reduce light exposure and kept in a 28C incubator. Embryos were statically exposed until 120 hpf. At 24 hpf, embryos were assessed for photomotor response using a custom photomotor response analysis tool (PRAT) and for developmental toxicity endpoints (MO24: mortality at 24 hpf, DP: developmental progression, SM: spontaneous movement, and NC: notochord distortion). At 120 hpf, locomotor activity was measured using Viewpoint Zebralab and assessed for 18 endpoints. Zebrafish acquisition and analysis program (ZAAP), a custom program designed to inventory, acquire, and manage zebrafish data, was used to collect developmental endpoints as either present or absent (i.e., binary responses were recorded). If mortality occurred for an embryo (at either 24 or 120 hpf), the non-mortality endpoints were not measured.

| SMILES | outcome | AC50 |
| --- | --- | --- |
| COc1cccc([C@H](O)C2CCN(CCc3ccc(F)cc3)CC2)c1OC | inactive |  |
| COc1cc(C(=O)NC2CCN(C)CC2)ccc1Nc1ncc2c(n1)N(C1CCCC1)CC(F)(F)C(=O)N2C |  | 31 µM (active) |
| CC(C)(O)c1ccc(CNC(=O)c2cccnc2Oc2ccc3nonc3c2)cc1 | inactive |  |
| CC(C)(C)c1csc(-c2cc3cc(OCc4ccccc4CC(=O)O)ccc3o2)n1 | inactive |  |
| CCCCCCCCCCCO | inactive |  |
| CCCCCc1ccc(N)cc1 | inactive |  |
| c1ccc(C[n+]2cccc3ccccc32)cc1 | inactive |  |
| C[C@]12CC[C@@H]3c4ccc(O)cc4CC[C@H]3[C@@H]1CCC2=O | inactive |  |
| O=C(Nc1ccc(Cl)cc1)Nc1ccc(Cl)c(Cl)c1 | inactive |  |
| CN1C(=O)CC[C@H]1c1cccnc1 | inactive |  |
| Cc1c2ccccc2c(C)c2c1ccc1ccccc12 | inactive |  |
| CC[C@H](NC(=O)c1cc(F)ccc1NS(=O)(=O)c1cccc2cccnc12)c1ccccc1 | inactive |  |
| CCOC(=O)O[C@H](C)OC(=O)c1ccc2c(c1)cc(C(=O)NC1CCN(C(C)C)CC1)n2Cc1cc(-c2ccc(Cl)s2)on1 | inactive |  |
| c1ccc2n[nH]nc2c1 | inactive |  |
| CCO[Si](CCCNC(N)=O)(OCC)OCC | inactive |  |
| CCCC(=O)OCCC(C)C | inactive |  |
| Cc1cccc2ccccc12 | inactive |  |
| CCN(Cc1cccnc1)C(=O)c1cccc(Cl)c1[C@]1(C)C(=O)N(Cc2ccc(OC)cc2OC)c2ccc(Cl)cc21 | inactive |  |
| O=C1c2ccccc2C(=O)N1CCc1noc(-c2ccc(CN3CCCCCC3)s2)n1 | inactive |  |
| NCc1cccc(C2CCN(C(=O)c3ccc(C#Cc4ccccc4F)o3)CC2)c1 | inactive |  |

| SMILES | outcome | AC50 |
| --- | --- | --- |
| O=C(OCCCCCCOC(=O)c1ccccc1)c1ccccc1 | inactive |  |
| Oc1ccc2ccccc2c1 |  | 50.2 µM (active) |
| CC1(C)NC(=O)N(c2ccc([N+](=O)[O-])c(C(F)(F)F)c2)C1=O | inactive |  |
| c1ccc2ccccc2c1 | inactive |  |
| CN1C(=O)N(c2ccccc2Br)Cc2cnc(Nc3ccc4c(c3)OCC(CO)O4)nc21 (stereo not given) | inactive |  |
| CC1=CC(=O)/C(=C(/C)O)C(=O)O1 | inactive |  |
| CC(=O)N1CCN(c2ccc(OC[C@H]3CO[C@](Cn4ccnc4)(c4ccc(Cl)cc4Cl)O3)cc2)CC1 | inactive |  |
| Oc1ccccc1 | inactive |  |
| Cc1cc(F)ccc1-c1cc(N2CC[C@@H](O)[C@H]2CO)ncc1N(C)C(=O)C(C)(C)c1cc(C(F)(F)F)cc(C(F)(F)F)c1 | inactive |  |
| CCN(Cc1cccc(S(=O)(=O)O)c1)c1ccc(C(=C2C=CC(=[N+](CC)Cc3cccc(S(=O)(=O)O)c3)C=C2)c2ccccc2S(=O)(=O)[O-])cc1 | inactive |  |
| Cc1cn([C@H]2C[C@H](N=[N+]=[N-])[C@@H](CO)O2)c(=O)[nH]c1=O | inactive |  |
| Cc1ccc2oc(CN(Cc3ccccc3)C(=O)Nc3c(F)cc(F)cc3F)c(-c3ccc(Cl)cc3)c2c1 | inactive |  |
| CCN(CC)C(=O)c1cc(S(=O)(=O)Cc2ccccc2)c(N2CCC(c3ccccc3)CC2)cc1N(CC)CCN(C)C | inactive |  |
| CC(C)(c1cc(Br)c(O)c(Br)c1)c1cc(Br)c(O)c(Br)c1 | inactive |  |
| CCCCCCCCCC(=O)O | inactive |  |
| O=c1ccc2ccccc2o1 | inactive |  |
| CO[C@H]1/C=C/O[C@@]2(C)Oc3c(C)c(O)c4c(O)c(c(/C=N/N5CCN(C)CC5)c(O)c4c3C2=O)NC(=O)/C(C)=C\C=C\[C@H](C)[C@H](O)[C@@H](C)[C@@H](O)[C@@H](C)[C@H](OC(C)=O)[C@@H]1C | inactive |  |
| Cc1cc2c(cc1C(F)(F)F)N(C(=O)Nc1ccc(Oc3cccnc3C)nc1)CC2 | inactive |  |
| CCCCOC(=O)c1ccc(O)cc1 |  | 21 µM (active) |
| CCCCCCCCOc1ccc(C(=O)c2ccccc2)c(O)c1 | inactive |  |
